# Records with an inconclusive call do not appear. Where a call stands in place of a potency, no number is given. Unmarked numbers belong to inactive results. Activity calls are given as the source filed them. Calls follow the shape of the dose curve; as a rule, active = well fitted curve in the direction sought with a large enough effect; inconclusive = small, poorly fitted or top-dose-only effect, or another doubt; inactive = no such curve, though single readings can be large; an effect the other way counts as inactive or inconclusive.
# Tests used:
# [1] = target: N-terminal Xaa-Pro-Lys N-methyltransferase 1 (Homo sapiens) (UniProt Q9BV86); test: qHTS Assay for Inhibitors of N-terminal methyltransferase 1 (NTMT1): LOPAC validation of the NTMT1 SAHH-coupled ThioGlo3 Assay (AID 1347143);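 also: SAH from peptide methylation measured as thiol fluorescence via SAHH coupling and ThioGlo3; nearly all actives have a fitted effect of over 70% in size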
# Procedure, shortened: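 Inhibition of NTMT1 methylation of peptide SPKRIA is followed by converting SAH with SAHH and labelling the released thiol with ThioGlo3. Plates are read at 340/450nm before and 30 min after reagent addition, both at room temperature.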
# [2] = tested on: Zika virus NS2B-NS3 protease (unlinked); test: Optimization of GU AMC qHTS for Zika virus inhibitors: Unlinked NS2B-NS3 protease assay (AID 1347151); also: series mostly up to about 52 µM; nearly all actives have a fitted effect of over 80% in size
# Procedure, shortened: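 Noncovalent NS2B hydrophilic domain–NS3 protease complex (25 nM final) in 10 mM Tris-HCl pH 8.0, 0.01% Tween 20; AMC substrate, room temperature 15 min (~20% conversion); fluorescence change normalized, 4-parameter Hill fit.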
# [3] = target: Lysine-specific demethylase 5B (Homo sapiens) (UniProt Q9UGL1); test: Optimization screen for KDM5B Histone Demethylases FDH coupled qHTS against the LOPAC library (AID 1347166)
# Procedure, shortened: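 KDM5BDeltaAP (200nM final) preincubated 10 min with compound, then 12.5uM H3K4Me3, 25uM a-ketoglutarate, ascorbate, Fe(II), NAD+ and FDH added; 50mM HEPES pH 7.5, 0.01% Tween-20. NADH fluorescence (340/450 nm) change over 30 min, room temperature.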
# Furin (Homo sapiens) = Furin (Homo sapiens) (UniProt P09958); test: Furin counterscreen qHTS for Zika virus inhibitors (AID 1347149);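 also: purified recombinant full-length human furin enzyme at 5 nM; fluorescence gain from furin cutting a BOC-RVRR-AMC peptide substrate over 15 min; top concentration of the series differs between compounds; nearly all actives have a fitted effect of over 70% in size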
# Procedure, shortened: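 Fluorogenic cleavage of BOC-RVRR-AMC (2 microM final, Km ~15 µM) was monitored (ex 340, em 450 nm) at 37C after 15 min RT preincubation of 5 nM furin with compounds in HEPES pH 7.0 buffer with CaCl2 and Triton X-100. Percent inhibition was fitted to a 4-parameter Hill curve.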
# [4] = Vero cells viability qHTS for Zika virus inhibitors (AID 1347167)
# Procedure, shortened: (§1)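 Compounds were tested in concentration series on cells grown in DMEM containing 4% FBS. After 24 to 48 hours, cellular ATP was measured by luminescence with CellTiter Glo.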
# [5] = HepG2 cells viability qHTS for Zika virus inhibitors (AID 1347168)
# Procedure, shortened: as §1
# [6] = Tertiary RLuc qRT-PCR qHTS assay for Zika virus inhibitors (AID 1347169); also: nearly all actives have a fitted effect of over 55% in size; also: potency is read from the fitted curve at half-maximal effect; as to activity change, negative = inhibition: top concentration of the series differs between compounds
# Procedure, shortened: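 Vero cells (1,000/well) infected with recombinant ZIKV-RLuc (Cambodian) at MOI 1-2 after compound addition, 48-72 hrs at 37 degrees C. Live-cell Renilla luciferase substrate added; luminescence read after 1-1.5 hrs.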
# [7] = tested on: Zika virus NS2B-NS3 protease; test: Primary screen GU AMC qHTS for Zika virus inhibitors (AID 1347154); also: nearly all actives have a fitted effect of over 70% in size
# Procedure, shortened: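 Fluorogenic AMC-substrate cleavage by noncovalent NS2B-NS3 protease complex (25 nM, pH 8.0 Tris buffer with Tween 20) followed for 15 minutes at room temperature (~20% conversion). Percent inhibition from ex340/em450 signal change, fitted by 4-parameter Hill equation.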
# [8] = Confirmatory screen GU Rhodamine qHTS for Zika virus inhibitors qHTS (AID 1347157); also: nearly all actives have a fitted effect of over 70% in size
# Procedure, shortened: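 Percent inhibition came from the 15-min rise in Rhodamine110 fluorescence (1.5 microM substrate, ~15% conversion), normalized to no-inhibitor and no-enzyme wells and Hill-fitted. Unlinked protease, 25 nM, pH 8.0 Tris buffer; compounds up to 114 microM, 15-min preincubation.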
# N-terminal Xaa-Pro-Lys N-methyltransferase 1 (Homo sapiens), sequence (Q9BV86 whole entry, looked up): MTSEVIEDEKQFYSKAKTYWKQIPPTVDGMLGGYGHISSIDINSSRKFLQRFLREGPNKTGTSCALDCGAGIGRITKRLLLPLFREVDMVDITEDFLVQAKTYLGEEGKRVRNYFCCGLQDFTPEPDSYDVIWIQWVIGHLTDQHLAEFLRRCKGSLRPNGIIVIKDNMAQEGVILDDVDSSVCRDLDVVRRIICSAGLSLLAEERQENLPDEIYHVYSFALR
# Lysine-specific demethylase 5B (Homo sapiens), sequence (Q9UGL1 whole entry, looked up): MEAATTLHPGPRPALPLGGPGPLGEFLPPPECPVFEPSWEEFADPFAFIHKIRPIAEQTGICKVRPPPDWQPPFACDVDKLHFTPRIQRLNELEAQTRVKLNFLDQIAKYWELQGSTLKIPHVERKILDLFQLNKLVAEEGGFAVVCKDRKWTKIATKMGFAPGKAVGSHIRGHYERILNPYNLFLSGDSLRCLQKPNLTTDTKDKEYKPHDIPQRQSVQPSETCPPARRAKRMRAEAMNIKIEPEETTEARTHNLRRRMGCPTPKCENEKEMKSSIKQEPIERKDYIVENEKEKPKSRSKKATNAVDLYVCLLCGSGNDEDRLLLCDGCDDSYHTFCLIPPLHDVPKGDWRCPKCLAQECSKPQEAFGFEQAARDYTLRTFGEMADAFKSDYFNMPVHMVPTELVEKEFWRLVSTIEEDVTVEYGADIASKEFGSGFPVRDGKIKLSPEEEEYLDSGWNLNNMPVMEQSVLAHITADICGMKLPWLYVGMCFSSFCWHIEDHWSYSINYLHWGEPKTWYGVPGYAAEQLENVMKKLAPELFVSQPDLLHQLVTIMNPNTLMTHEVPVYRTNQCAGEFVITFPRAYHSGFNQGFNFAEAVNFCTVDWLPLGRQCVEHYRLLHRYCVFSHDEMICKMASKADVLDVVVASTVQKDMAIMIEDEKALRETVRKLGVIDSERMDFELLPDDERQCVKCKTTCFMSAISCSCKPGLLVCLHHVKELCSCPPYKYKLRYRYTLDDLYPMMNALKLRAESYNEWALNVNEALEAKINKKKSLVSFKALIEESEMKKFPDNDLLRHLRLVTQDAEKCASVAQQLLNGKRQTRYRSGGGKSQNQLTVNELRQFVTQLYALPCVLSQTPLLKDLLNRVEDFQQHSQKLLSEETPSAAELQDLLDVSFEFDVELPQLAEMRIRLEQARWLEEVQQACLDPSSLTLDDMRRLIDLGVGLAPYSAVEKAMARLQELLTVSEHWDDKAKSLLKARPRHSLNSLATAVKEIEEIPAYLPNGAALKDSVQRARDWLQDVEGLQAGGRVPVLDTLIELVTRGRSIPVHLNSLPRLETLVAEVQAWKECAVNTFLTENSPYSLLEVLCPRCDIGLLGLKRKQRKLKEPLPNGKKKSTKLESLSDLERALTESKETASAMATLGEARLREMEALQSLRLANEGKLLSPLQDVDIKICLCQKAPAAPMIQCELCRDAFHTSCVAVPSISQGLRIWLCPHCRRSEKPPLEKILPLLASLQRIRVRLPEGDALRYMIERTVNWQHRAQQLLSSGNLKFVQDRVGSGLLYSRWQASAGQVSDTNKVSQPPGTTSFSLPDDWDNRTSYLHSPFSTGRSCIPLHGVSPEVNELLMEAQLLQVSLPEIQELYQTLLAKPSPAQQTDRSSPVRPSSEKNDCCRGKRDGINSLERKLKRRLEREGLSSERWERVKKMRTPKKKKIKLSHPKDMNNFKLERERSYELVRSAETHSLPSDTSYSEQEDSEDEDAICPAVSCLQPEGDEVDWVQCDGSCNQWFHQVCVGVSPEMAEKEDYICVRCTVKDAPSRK
# Furin (Homo sapiens), sequence (P09958 whole entry, looked up): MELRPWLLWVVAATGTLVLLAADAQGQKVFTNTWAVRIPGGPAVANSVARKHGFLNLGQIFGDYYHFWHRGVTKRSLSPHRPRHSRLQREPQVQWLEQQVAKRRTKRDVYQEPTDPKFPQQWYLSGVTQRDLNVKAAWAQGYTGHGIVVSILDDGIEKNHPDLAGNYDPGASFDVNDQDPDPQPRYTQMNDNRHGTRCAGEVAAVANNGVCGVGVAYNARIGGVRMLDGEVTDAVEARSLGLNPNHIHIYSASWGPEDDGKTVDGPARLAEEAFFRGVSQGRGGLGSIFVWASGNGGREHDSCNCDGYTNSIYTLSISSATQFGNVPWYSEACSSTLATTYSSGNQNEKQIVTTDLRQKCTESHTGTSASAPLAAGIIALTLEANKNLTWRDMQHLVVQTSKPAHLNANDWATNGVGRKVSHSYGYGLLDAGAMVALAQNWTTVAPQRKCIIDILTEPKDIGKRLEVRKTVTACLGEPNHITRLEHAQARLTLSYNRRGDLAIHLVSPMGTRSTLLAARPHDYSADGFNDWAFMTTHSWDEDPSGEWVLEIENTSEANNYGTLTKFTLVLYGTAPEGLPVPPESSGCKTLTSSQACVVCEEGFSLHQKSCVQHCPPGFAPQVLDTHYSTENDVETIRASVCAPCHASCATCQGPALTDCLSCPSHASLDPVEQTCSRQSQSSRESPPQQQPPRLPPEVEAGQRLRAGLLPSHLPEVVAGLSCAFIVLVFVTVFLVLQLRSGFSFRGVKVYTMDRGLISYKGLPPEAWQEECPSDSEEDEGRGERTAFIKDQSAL
smiles,measurement,setting,value
Clc1cc(I)cc(Cl)c1NC1=NCCN1,Potency,[1],inactive
same,Potency,[2],inactive
same,Potency,[3],inactive
OC1CCCCC1N1CCC(c2ccccc2)CC1 (configuration not stated),Potency,[1],inactive
same,Potency,[2],inactive
same,Potency,[3],inactive
c1ccc2cc(CC3=NCCN3)ccc2c1,Potency,[1],inactive
same,Potency,[2],inactive
same,Potency,[3],inactive
COc1ccc(OC)c(C(O)C(C)N)c1 (configuration not stated),Potency,[1],inactive
same,Potency,[2],inactive
same,Potency,[3],inactive
CC[C@H](C)[C@H]1O[C@]2(C=C[C@@H]1C)C[C@@H]1C[C@@H](C/C=C(\C)[C@@H](O[C@H]3C[C@H](OC)[C@@H](O[C@H]4C[C@H](OC)[C@@H](O)[C@H](C)O4)[C@H](C)O3)[C@@H](C)/C=C/C=C3\CO[C@@H]4[C@H](O)C(C)=C[C@@H](C(=O)O1)[C@]34O)O2,Potency,Furin (Homo sapiens),inactive
same,Potency,[2],inactive
same,outcome,[4],inactive
same,outcome,[5],inactive
same,Potency,[6],20.8 µM (active)
CCCN1CCC[C@@H](c2cccc(O)c2)C1,Potency,[1],inactive
same,Potency,[2],inactive
same,Potency,[3],inactive
Clc1ccc(N2CC3CCC(C2)N3)nn1,Potency,[2],inactive
CC(N)c1cccc(Cl)c1Cl (configuration not stated),Potency,[1],inactive
same,Potency,[2],inactive
same,Potency,[3],inactive
Cc1cc([C@@H]2CCCN2C)on1,Potency,[1],inactive
same,Potency,[2],inactive
same,Potency,[3],inactive
CC(Cc1ccc(OCC(=O)O)cc1)NCC(O)c1cccc(Cl)c1 (configuration not stated),Potency,[1],inactive
same,Potency,[2],inactive
same,Potency,[7],inactive
same,Potency,[3],inactive
NCCc1c[nH]c2ccc(C(N)=O)cc12,Potency,[1],inactive
same,Potency,[7],inactive
Oc1cc(Cl)c(Cl)cc1Cl,Potency,Furin (Homo sapiens),inactive
same,Potency,[8],inactive
same,"activity change, negative = inhibition",[6],-13.8% [at 5.25 µM]
O=C1C=CC(=O)C=C1,Potency,[1],inactive
same,Potency,[2],inactive
same,Potency,[3],inactive
CCCC[N+]1(C)C2CC(OC(=O)[C@H](CO)c3ccccc3)CC1C1OC12 (some centres not stated),Potency,[1],inactive
same,Potency,[2],inactive
same,Potency,[3],inactive

# Source: PubChem BioAssay (NCATS)
